Experimental data taken from PubChem BioAssay.
Activity calls are given as the source filed them. Unless noted, the rule behind the calls is not given here.

Experiments:
[1] = resazurin metabolic signal in HepG2 cells – cell-based, resazurin fluorescence, 24 h, PK04 Diversity Set, profiling panel (AID 1172); conditions: HepG2 viability, higher = more signal
[2] = budding yeast growth changes without added modifier – OD600, strain BY4716, 24 h, basal condition, primary screen (AID 1173); conditions: S. cerevisiae BY4716 growth, OD600, 24 h; higher = more signal, called active from +8 up or from −8 down
[3] = viability profiling in MM1S myeloma cells – cell-based, resazurin fluorescence, basal, 24 h, PK04 Diversity Set, profiling panel (AID 1174); conditions: higher = more signal, called active from +8 up or from −8 down;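 note: MM1S multiple myeloma cell line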
[4] = molecular target: Dihydroorotate dehydrogenase (quinone), mitochondrial (Plasmodium falciparum (isolate 3D7)) (UniProt Q08210); test: inhibition of P. falciparum DHODH – biochemical, C-terminal His tag, absorbance 600 nm, primary screen (AID 1175); conditions: PfDHODH enzyme, DCIP absorbance 600 nm; higher = more signal, called active from +8 up or from −8 down;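 note: recombinant parasite enzyme with a five histidine tag at its C terminus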
[5] = growth modulation of vineyard yeast isolate – strain RM11-1a, OD600, basal, 24 h, primary screen (AID 1177);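 note: cultures grown under basal conditions with no added stressor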; conditions: S. cerevisiae RM11-1a growth, OD600, 24 h; higher = more signal, called active from +8 up or from −8 down
[6] = growth of efflux-deficient E. coli DRC39 – strain DRC39, OD650, 24 h, E. coli filamentation inducers, primary screen (AID 1178);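 note: growth measured as culture turbidity by optical density at 650 nm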; conditions: E. coli DRC39 acrAB, higher = more signal, called active from +8 up or from −8 down
[7] = growth of efflux-deficient E. coli DRC39 – strain DRC39, OD650, 48 h, E. coli filamentation inducers, primary screen (AID 1179);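 note: screen aims at cell division blockers that make cells filament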; conditions: E. coli DRC39 delta-acrAB growth, higher = more signal, called active from +8 up or from −8 down
[8] = viability profiling in RPMI8226 myeloma cells – cell-based, resazurin fluorescence, basal, 24 h, PK04 Diversity Set, profiling panel (AID 1180); conditions: higher = more signal;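 note: RPMI8826 multiple myeloma cell line at 5000 cells per well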
[9] = molecular target: E3 ubiquitin-protein ligase XIAP (Homo sapiens) (UniProt P98170); test: small molecules binding XIAP protein – biophysical, small-molecule microarray, fluorescence 635 nm, primary screen (AID 1181); conditions: higher = more signal;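 note: score merges 667 nm emission and signal to noise over triplicate slides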
[10] = system: XIP peptide (Xip251-270) binding; test: XIP fragment 251-270 binding compounds – biochemical, small-molecule microarray, fluorescence 635/667 nm, 0.1 µg/mL protein, primary screen (AID 1182); conditions: fluorescent protein binding, 635 nm, higher = more signal, called active from +8 up or from −8 down
[11] = system: XIP peptide (Xip251-270); test: compounds binding XIP fragment 251-270 – biochemical, small-molecule microarray, fluorescence 635/667 nm, 0.5 µg/mL protein, primary screen (AID 1183); conditions: fluorescence 635 nm, higher = more signal
[12] = blood-stage malaria parasite viability loss – strain 3D7, DAPI fluorescence, 100 nL, primary screen (AID 1184);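 note: parasites grown inside human red blood cells in medium with human serum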; conditions: P. falciparum 3D7 growth, 3 d, higher = more signal
[13] = molecular target: Homeobox protein Hox-A13 (Mus musculus) (UniProt Q62424); test: disruptors of Hoxa13 oligonucleotide interaction – biochemical, fluorescence polarization, labeled oligonucleotide, primary screen (AID 1185); conditions: Hoxa13:DNA binding, 15 min, higher = more signal, called active from +8 up or from −8 down
[14] = blockers of DNA damage checkpoint Chk1 activation – imaging, HeLa, hydroxyurea, phospho-Chk1 antibody, percent positive cells, primary screen (AID 1186); conditions: hydroxyurea-induced phospho-Chk1 immunofluorescence imaging, higher = more signal
[15] = blockers of DNA damage checkpoint Chk1 activation – imaging, HeLa, hydroxyurea, phospho-Chk1 nuclear intensity, primary screen (AID 1187); conditions: hydroxyurea-induced phospho-Chk1 immunofluorescence imaging, higher = more signal

Chain of Dihydroorotate dehydrogenase (quinone), mitochondrial (Plasmodium falciparum (isolate 3D7)) (Q08210 whole entry, looked up): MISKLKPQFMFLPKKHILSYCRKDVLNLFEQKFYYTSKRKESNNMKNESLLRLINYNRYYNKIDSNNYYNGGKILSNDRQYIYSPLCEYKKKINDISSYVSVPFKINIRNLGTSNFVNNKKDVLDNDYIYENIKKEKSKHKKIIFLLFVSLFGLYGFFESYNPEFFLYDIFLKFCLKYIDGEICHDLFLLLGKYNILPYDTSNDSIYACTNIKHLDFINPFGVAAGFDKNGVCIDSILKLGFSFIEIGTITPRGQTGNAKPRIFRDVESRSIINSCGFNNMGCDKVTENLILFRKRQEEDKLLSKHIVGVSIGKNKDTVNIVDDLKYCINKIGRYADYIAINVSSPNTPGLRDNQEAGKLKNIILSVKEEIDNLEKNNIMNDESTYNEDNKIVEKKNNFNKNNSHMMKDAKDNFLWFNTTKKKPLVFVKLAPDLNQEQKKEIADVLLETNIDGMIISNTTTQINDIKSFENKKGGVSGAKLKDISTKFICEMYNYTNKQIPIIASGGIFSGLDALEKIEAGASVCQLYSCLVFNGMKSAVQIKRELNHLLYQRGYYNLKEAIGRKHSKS
Chain of Homeobox protein Hox-A13 (Mus musculus) (Q62424 whole entry, looked up): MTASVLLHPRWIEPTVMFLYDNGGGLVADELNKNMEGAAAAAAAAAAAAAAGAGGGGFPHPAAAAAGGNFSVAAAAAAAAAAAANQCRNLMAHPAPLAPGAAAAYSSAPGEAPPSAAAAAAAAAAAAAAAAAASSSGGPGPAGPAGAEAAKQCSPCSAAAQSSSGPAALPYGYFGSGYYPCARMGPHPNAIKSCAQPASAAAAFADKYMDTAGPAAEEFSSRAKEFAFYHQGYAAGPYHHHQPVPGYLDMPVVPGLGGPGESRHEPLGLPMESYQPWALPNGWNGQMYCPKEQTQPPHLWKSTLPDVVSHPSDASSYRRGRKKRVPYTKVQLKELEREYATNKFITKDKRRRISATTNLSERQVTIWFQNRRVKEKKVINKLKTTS
Chain of E3 ubiquitin-protein ligase XIAP (Homo sapiens) (P98170 whole entry, looked up, the tested form may be a part): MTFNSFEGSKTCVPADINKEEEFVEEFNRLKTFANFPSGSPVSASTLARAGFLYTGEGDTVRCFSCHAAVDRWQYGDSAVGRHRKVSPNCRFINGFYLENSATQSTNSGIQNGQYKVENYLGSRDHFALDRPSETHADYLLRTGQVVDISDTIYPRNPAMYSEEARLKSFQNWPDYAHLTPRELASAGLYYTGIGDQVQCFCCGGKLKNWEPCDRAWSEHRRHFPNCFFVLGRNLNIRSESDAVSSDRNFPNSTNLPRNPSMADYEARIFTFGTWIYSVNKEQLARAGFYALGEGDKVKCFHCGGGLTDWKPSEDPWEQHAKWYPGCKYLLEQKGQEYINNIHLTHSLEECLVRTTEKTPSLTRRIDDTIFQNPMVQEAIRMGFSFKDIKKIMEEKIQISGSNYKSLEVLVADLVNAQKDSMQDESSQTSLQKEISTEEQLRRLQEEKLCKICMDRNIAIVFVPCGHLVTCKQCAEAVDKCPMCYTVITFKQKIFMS

Question: Which results are given for CCOC(=O)C[C@H]1[C@H](OC(=O)Cc2ccc3c(c2)OCO3)[C@@H](NC(=O)CC(C)C)c2cc(OCCCO)ccc2N1C(=O)c1ccccc1?
Answer: z-score [1]: 1.05; z-score [2]: -1.05 (inactive); z-score [3]: 0.548 (inactive); composite z-score [4]: 0.679 (inactive); z-score [5]: -0.606 (inactive); z-score [6]: 2.13 (inactive); z-score [7]: 1.65 (inactive); z-score [8]: 0.458; composite z-score [9]: 0.0015; composite z-score [10]: 0.443 (inactive); composite z-score [11]: -0.487; z-score [12]: -0.584; z-score [13]: -1.41 (inactive); z-score [14]: -0.398 (inactive); z-score [15]: -0.321 (inactive)

Question: Which results are given for CCCNC(=O)[C@@]1(Sc2ccc(C)cc2)CC(=O)N(Cc2ccccc2Cl)[C@@H]1c1ccc(CO)cc1?
Answer: z-score [1]: -0.48; z-score [2]: -0.573 (inactive); z-score [3]: 1.12 (inactive); composite z-score [4]: -3.67 (inactive); z-score [5]: -2.58 (inactive); z-score [6]: 1.23 (inactive); z-score [7]: 0.337 (inactive); z-score [8]: 1.13; composite z-score [9]: 0.105; composite z-score [10]: 0.266 (inactive); composite z-score [11]: -0.271; z-score [12]: -1.79; z-score [13]: -1.4 (inactive); z-score [14]: -0.423 (inactive); z-score [15]: -0.365 (inactive)

Question: For CC(C)CN1C(=O)[C@@]2(Cc3ccccc31)c1ccccc1C(=O)N(C1CCCCC1)[C@H]2c1ccc(CO)cc1, which z-score [1] is on record?
Answer: 0.0515

Question: And the z-score [2]?
Answer: -1.91 (inactive)

Question: What about the z-score [3] of the same molecule?
Answer: 1.05 (inactive)

Question: And the composite z-score [4]?
Answer: -2.88 (inactive)

Question: What about the z-score [5] of the same molecule?
Answer: -1.12 (inactive)

Question: What about the z-score [6] of the same molecule?
Answer: 0.164 (inactive)

Question: And the z-score [7]?
Answer: 0.464 (inactive)

Question: What about the z-score [8] of the same molecule?
Answer: 1.21

Question: What about the composite z-score [9] of the same molecule?
Answer: 0.377

Question: What about the composite z-score [10] of the same molecule?
Answer: 1.15 (inactive)

Question: And the composite z-score [11]?
Answer: -0.906

Question: And the z-score [12]?
Answer: -1.38

Question: And the z-score [13]?
Answer: -0.429 (inactive)

Question: What about the z-score [14] of the same molecule?
Answer: -0.81 (inactive)

Question: What about the z-score [15] of the same molecule?
Answer: -1.17 (inactive)

Question: Which results are given for C=CCNC(=O)[C@H]1[C@@H]2C(=O)O[C@@H](c3ccccc3)[C@@H](c3ccccc3)N2[C@@H](c2ccccc2OCCO)[C@]12C(=O)N(C(=O)OCCOC)c1ccc(C#CCC(C(=O)OC)C(=O)OC)cc12?
Answer: z-score [1]: -0.234; z-score [2]: 1.06 (inactive); z-score [3]: 1.25 (inactive); composite z-score [4]: 0.229 (inactive); z-score [5]: 1.72 (inactive); z-score [6]: 1.11 (inactive); z-score [7]: 0.761 (inactive); z-score [8]: -0.54; composite z-score [9]: 0.182; composite z-score [10]: 1.09 (inactive); composite z-score [11]: 0.818; z-score [12]: -2.36; z-score [13]: 0.6 (inactive); z-score [14]: -0.263 (inactive); z-score [15]: -0.35 (inactive)

Question: Which z-score [1] does the source give for C=C(COC)/C(=C/C[C@@H](OC(=O)c1ccncc1)c1ccc(OCCO)cc1)c1cc(C(=O)OC)ccc1OC here?
Answer: 0.789

Question: And the z-score [2]?
Answer: -2.19 (inactive)

Question: And the z-score [3]?
Answer: 1.36 (inactive)

Question: What about the composite z-score [4] of the same molecule?
Answer: -1.32 (inactive)

Question: What about the z-score [5] of the same molecule?
Answer: -2.6 (inactive)

Question: And the z-score [6]?
Answer: 2.65 (inactive)

Question: And the z-score [7]?
Answer: 1.79 (inactive)

Question: And the z-score [8]?
Answer: 1.16

Question: What about the composite z-score [9] of the same molecule?
Answer: -0.103

Question: What about the composite z-score [10] of the same molecule?
Answer: 1.08 (inactive)

Question: What about the composite z-score [11] of the same molecule?
Answer: 0.749

Question: And the z-score [12]?
Answer: -2.98

Question: What about the z-score [13] of the same molecule?
Answer: -4.62 (inactive)

Question: And the z-score [14]?
Answer: -0.252 (inactive)

Question: What about the z-score [15] of the same molecule?
Answer: 0.535 (inactive)

Question: With O=C1O[C@@H](c2ccccc2)[C@@H](c2ccccc2)N2[C@@H](c3ccc(O)cc3)[C@]3(C(=O)Nc4ccccc43)[C@@H](C(=O)N3CCN(c4ncccn4)CC3)[C@H]12 as the molecule, how does the z-score [1] read?
Answer: 0.838

Question: And the z-score [2]?
Answer: -0.863 (inactive)

Question: And the z-score [3]?
Answer: -0.798 (inactive)

Question: What about the composite z-score [4] of the same molecule?
Answer: -0.63 (inactive)

Question: What about the z-score [5] of the same molecule?
Answer: -0.0045 (inactive)

Question: What about the z-score [6] of the same molecule?
Answer: 0.208 (inactive)

Question: And the z-score [7]?
Answer: 1.05 (inactive)

Question: What about the z-score [8] of the same molecule?
Answer: -0.442

Question: And the composite z-score [9]?
Answer: -0.311

Question: What about the composite z-score [10] of the same molecule?
Answer: 1.55 (inactive)

Question: What about the composite z-score [11] of the same molecule?
Answer: -0.278

Question: What about the z-score [12] of the same molecule?
Answer: -1.46

Question: What about the z-score [13] of the same molecule?
Answer: -2.96 (inactive)

Question: What about the z-score [14] of the same molecule?
Answer: -0.231 (inactive)

Question: And the z-score [15]?
Answer: -0.242 (inactive)

Question: What does the source list for COc1cc(CO)cc(I)c1O[C@H]1C=C(C(=O)NCCO)C[C@@H](NCCc2c[nH]c3ccccc23)[C@@H]1O?
Answer: z-score [1]: 0.507; z-score [2]: -8.04 (active); z-score [3]: 0.221 (inactive); composite z-score [4]: 1.23 (inactive); z-score [5]: 0.216 (inactive); z-score [6]: 2.21 (inactive); z-score [7]: -0.41 (inactive); z-score [8]: 0.848; composite z-score [9]: -0.242; composite z-score [10]: -0.26 (inactive); composite z-score [11]: 0.0826; z-score [12]: -3; z-score [13]: -7.08 (inactive); z-score [14]: -0.925 (inactive); z-score [15]: -0.879 (inactive)

Question: What does the source list for CN1C2C=C(c3ccc(CO)cc3)C(C3C(=O)N(C(N)=O)C(=O)C32)C1c1cccs1 (stereo not given)?
Answer: z-score [1]: 0.935; z-score [2]: -1.28 (inactive); z-score [3]: 1.05 (inactive); composite z-score [4]: 0.683 (inactive); z-score [5]: 1.19 (inactive); z-score [6]: 1.09 (inactive); z-score [7]: 0.798 (inactive); z-score [8]: 0.898; composite z-score [9]: -0.337; composite z-score [10]: 0.549 (inactive); composite z-score [11]: 0.92; z-score [12]: -1.65; z-score [13]: -5.19 (inactive); z-score [14]: -1.21 (inactive); z-score [15]: -1.11 (inactive)

Question: Which results are given for COCC(=C=CC[C@H](O)c1ccc(OCCO)cc1)C[C@H](O)c1ccccn1?
Answer: z-score [1]: 0.959; z-score [2]: -0.413 (inactive); z-score [3]: 1.33 (inactive); composite z-score [4]: -0.86 (inactive); z-score [5]: 0.275 (inactive); z-score [6]: 1.74 (inactive); z-score [7]: 1.21 (inactive); z-score [8]: 0.827; composite z-score [9]: -0.02; composite z-score [10]: 0.495 (inactive); composite z-score [11]: -0.246; z-score [12]: -1.14; z-score [13]: -5.63 (inactive); z-score [14]: -0.215 (inactive); z-score [15]: -0.0412 (inactive)

Question: Which z-score [1] does the source give for [N-]=[N+]=NCc1ccccc1C[C@@]1(C(=O)N2CCOCC2)N=C(c2ccc(OCCCO)cc2)O[C@@H]1c1ccccc1N=[N+]=[N-] here?
Answer: 0.164

Question: And the z-score [2]?
Answer: -1.37 (inactive)

Question: And the z-score [3]?
Answer: -1.22 (inactive)

Question: And the composite z-score [4]?
Answer: 0.503 (inactive)

Question: And the z-score [5]?
Answer: 1.12 (inactive)

Question: What about the z-score [6] of the same molecule?
Answer: 2.06 (inactive)

Question: And the z-score [7]?
Answer: 0.612 (inactive)

Question: What about the z-score [8] of the same molecule?
Answer: -1.62

Question: And the composite z-score [9]?
Answer: 0.152

Question: What about the composite z-score [10] of the same molecule?
Answer: 1.4 (inactive)

Question: What about the composite z-score [11] of the same molecule?
Answer: 0.711

Question: And the z-score [12]?
Answer: -1.98

Question: What about the z-score [13] of the same molecule?
Answer: -0.217 (inactive)

Question: And the z-score [14]?
Answer: -0.269 (inactive)

Question: And the z-score [15]?
Answer: 0.0427 (inactive)
